In PubChem BioAssay (EPA / NIEHS):
The source made the active and inactive calls. The calls were made as follows: active = hit-call score of the fitted dose curve at least 0.9, where 1 is the maximum; inactive = score below 0.9.

Experiments:
Conditions in all cases: mRNA level, 48 h; actives raise or lower the signal
[1] = read-out: Apolipoprotein A-V (APOA5) gene, APOA5 (gene 116519); experiment: LTEA_HepaRG_APOA5: Life Technologies and Expression Analysis (LTEA) Assay for Apolipoprotein A-V (APOA5) gene using HepaRG (AID 2283474)
Outline: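 Concentration-response of APOA5 expression in HepaRG: eight half-log doses to 100 uM, 48 h, qRT-PCR normalized to ACTB/GAPDH/POLR2A, bidirectional fitting with 0.5% DMSO as baseline.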

[2] = read-out: Apoptosis regulator Bcl-2 (Homo sapiens) (UniProt P10415); experiment: LTEA_HepaRG_BCL2: Life Technologies and Expression Analysis (LTEA) Assay for Bcl-2 gene using HepaRG (AID 2283475);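 also: BCL2 transcript by TaqMan qRT-PCR normalised to ACTB GAPDH and POLR2A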
Outline: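 Plated human HepaRG cells are exposed to test chemicals for 48 h across eight concentrations from 100 uM downward in half-log steps (0.5% DMSO). BCL2 expression is then measured by qRT-PCR with housekeeping normalisation and fitted bidirectionally against vehicle.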

[3] = read-out: Bcl-2 (BID) gene, BID (gene 637); experiment: LTEA_HepaRG_BID: Life Technologies and Expression Analysis (LTEA) Assay for Bcl-2 (BID) gene using HepaRG (AID 2283476)
Outline: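 Cells are plated, cultured 48 h, switched to serum-free induction medium, then dosed 48 h (100 uM top, half-log steps, 0.5% DMSO). RNA is isolated and BID expression read by qRT-PCR.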

Caspase-3 (Homo sapiens) = Caspase-3 (Homo sapiens) (UniProt P42574); experiment: LTEA_HepaRG_CASP3: Life Technologies and Expression Analysis (LTEA) Assay for cysteine-aspartic acid protease (CASP3) using HepaRG (AID 2283477)
Sequence of Caspase-3 (Homo sapiens) (P42574 whole entry, looked up): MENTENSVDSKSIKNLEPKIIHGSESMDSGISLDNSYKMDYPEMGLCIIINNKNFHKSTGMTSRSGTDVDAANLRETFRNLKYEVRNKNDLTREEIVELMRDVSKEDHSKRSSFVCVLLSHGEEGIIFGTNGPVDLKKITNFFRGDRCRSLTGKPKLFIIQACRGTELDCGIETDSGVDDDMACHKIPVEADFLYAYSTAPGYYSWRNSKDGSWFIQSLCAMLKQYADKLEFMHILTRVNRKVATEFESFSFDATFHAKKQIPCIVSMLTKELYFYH
Outline: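 Transcript-level assay: CASP3 mRNA in human HepaRG after 48 h treatment, eight half-log concentrations from 100 uM in 0.5% DMSO, quantified by qRT-PCR.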

[4] = read-out: Cytochrome P450 (CYP24A1), CYP24A1 (gene 1591); experiment: LTEA_HepaRG_CYP24A1: Life Technologies and Expression Analysis (LTEA) Assay for Cytochrome P450 (CYP24A1) using HepaRG (AID 2283478)
Outline: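 Gene expression of CYP24A1 by TaqMan qRT-PCR in HepaRG after 48 h treatment, highest concentration 100 uM; activity fitted in both directions relative to DMSO vehicle.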

[5] = read-out: Cytochrome P450 (CYP1A2), CYP1A2 (gene 1544); experiment: LTEA_HepaRG_CYP1A2: Life Technologies and Expression Analysis (LTEA) Assay for Cytochrome P450 (CYP1A2) using HepaRG (AID 2283479);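 as to AC50: TaqMan qRT-PCR transcript level normalized to ACTB GAPDH and POLR2A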
Outline: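 In duplicate wells, HepaRG cultures maintained in 0.5% DMSO were treated 48 h across an 8-point, half-log series topping at 100 uM; phenobarbital (1 mM) served as induction control. Expression was read by qRT-PCR.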

[6] = read-out: cysteine-aspartic acid protease (CASP8), CASP8 (gene 841); experiment: LTEA_HepaRG_CASP8: Life Technologies and Expression Analysis (LTEA) Assay for cysteine-aspartic acid protease (CASP8) using HepaRG (AID 2283480)
Outline: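 Concentration-response in duplicate up to 100 uM (half-log steps, 0.5% DMSO) on differentiated HepaRG cultures for 48 h. Expression change of CASP8 mRNA is determined by TaqMan qRT-PCR with housekeeping-gene normalization.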

[7] = read-out: Cytochrome P450 (CYP2B6), CYP2B6 (gene 1555); experiment: LTEA_HepaRG_CYP2B6: Life Technologies and Expression Analysis (LTEA) Assay for Cytochrome P450 (CYP2B6) using HepaRG (AID 2283481)
Outline: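 Human HepaRG, 48 h dosing, 0.5% DMSO vehicle, top dose 100 uM. CYP2B6 transcript by qRT-PCR, housekeeping-normalized, bidirectional curve fit.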

[8] = read-out: Cytochrome P450 2C19 (Homo sapiens) (UniProt P33261); experiment: LTEA_HepaRG_CYP2C19: Life Technologies and Expression Analysis (LTEA) Assay for CYP2C19 using HepaRG (AID 2283482)
Outline: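 Endpoint: CYP2C19 mRNA change, bidirectional fit vs 0.5% DMSO. Cells: HepaRG, 48 h exposure, eight-point series topping at 100 uM. Quantitation: qRT-PCR normalized to ACTB, GAPDH, POLR2A.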

CYP2C8 (gene 1558) = experiment: LTEA_HepaRG_CYP2C8: Life Technologies and Expression Analysis (LTEA) Assay for CYP2C8 using HepaRG (AID 2283483)
Outline: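 This is a transcriptional endpoint in HepaRG cultures: 48 h exposure, highest concentration 100 uM. CYP2C8 mRNA is quantified by TaqMan qRT-PCR.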

CYP2C9 (gene 1559) = experiment: LTEA_HepaRG_CYP2C9: Life Technologies and Expression Analysis (LTEA) Assay for CYP2C9 using HepaRG (AID 2283484)
Outline: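 Eight-point concentration-response (highest 100 uM, half-log dilutions) in HepaRG cells for 48 h; CYP2C9 expression by qRT-PCR normalized to ACTB, GAPDH, POLR2A. Bidirectional fit, DMSO baseline.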

CYP2E1 (gene 1571) = experiment: LTEA_HepaRG_CYP2E1: Life Technologies and Expression Analysis (LTEA) Assay for CYP2E1 using HepaRG (AID 2283485)
Outline: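 Readout is qRT-PCR of CYP2E1 mRNA, normalized to three housekeeping genes and fitted bidirectionally against 0.5% DMSO. HepaRG cells were dosed 48 h at eight concentrations, highest 100 uM with half-log dilutions.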

CYP4A11 (gene 1579) = experiment: LTEA_HepaRG_CYP4A11: Life Technologies and Expression Analysis (LTEA) Assay for CYP4A11 using HepaRG (AID 2283486)
Outline: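 Human hepatic HepaRG cultures receive duplicate 48 h exposures across a concentration-response series topping at 100 uM. Expression changes in CYP4A11 are measured by qRT-PCR relative to DMSO controls.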

[9] = read-out: DNA damage-inducible transcript 3 (DDIT3), DDIT3 (gene 1649); experiment: LTEA_HepaRG_DDIT3: Life Technologies and Expression Analysis (LTEA) Assay for DNA damage-inducible transcript 3 (DDIT3) using HepaRG (AID 2283488)
Outline: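 Cells are human HepaRG liver cells treated for 48 h with eight half-log concentrations up to 100 uM in 0.5% DMSO. Transcript levels come from qRT-PCR normalized to three housekeeping genes, with activity fitted in both directions relative to vehicle.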

[10] = read-out: Pro-epidermal growth factor (Homo sapiens) (UniProt P01133); experiment: LTEA_HepaRG_EGF: Life Technologies and Expression Analysis (LTEA) Assay for Epidermal growth factor (EGF) using HepaRG (AID 2283489)
Outline: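 Concentration-response mRNA assay: HepaRG cells dosed 48 h (max 100 uM, 0.5% DMSO), EGF measured by qRT-PCR and normalized to ACTB/GAPDH/POLR2A.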

[11] = read-out: Ezrin (EZR), EZR (gene 7430); experiment: LTEA_HepaRG_EZR: Life Technologies and Expression Analysis (LTEA) Assay for Ezrin (EZR) using HepaRG (AID 2283491)
Outline: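 Read-out is EZR transcript level by qRT-PCR, normalized to three housekeeping genes and fitted bidirectionally against the DMSO control. Human HepaRG cells received test chemicals for 48 h at eight half-log concentrations up to 100 uM in 0.5% DMSO.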

[12] = read-out: Cytochrome P450 3A7 (Homo sapiens) (UniProt P24462); experiment: LTEA_HepaRG_CYP3A7: Life Technologies and Expression Analysis (LTEA) Assay for CYP3A7 using HepaRG (AID 2283492)
Outline: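 qRT-PCR of CYP3A7 in HepaRG lysates after 48 h treatment; concentration-response (8 points, max 100 uM) analysed bidirectionally relative to 0.5% DMSO controls.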

CYP3A5 (gene 1577) = experiment: LTEA_HepaRG_CYP3A5: Life Technologies and Expression Analysis (LTEA) Assay for CYP3A5 using HepaRG (AID 2283493)
Outline: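 Human HepaRG hepatic cells receive 48 h chemical treatment at eight concentrations (half-log steps from 100 uM) in 0.5% DMSO. Expression of CYP3A5 is quantified by Fluidigm qRT-PCR and normalized to three reference genes.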

[13] = read-out: Cytochrome P450 3A4 (Homo sapiens) (UniProt P08684); experiment: LTEA_HepaRG_CYP3A4: Life Technologies and Expression Analysis (LTEA) Assay for CYP3A4 using HepaRG (AID 2283487)
Outline: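 HepaRG, 48 h exposure, 8-pt CRC from 100 uM (half-log), 0.5% DMSO, duplicates; serum-free induction medium. Readout: CYP3A4 mRNA, qRT-PCR, ACTB/GAPDH/POLR2A normalization. Bidirectional fit vs DMSO.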

[14] = read-out: Early growth response protein 1 (EGR1) transcription factor, EGR1 (gene 1958); experiment: LTEA_HepaRG_EGR1: Life Technologies and Expression Analysis (LTEA) Assay for Early growth response protein 1 (EGR1) transcription factor using HepaRG (AID 2283490)
Outline: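 EGR1 expression change in human HepaRG after 48 h chemical exposure, assessed by housekeeping-normalized qRT-PCR; concentration-response up to 100 uM, fitted in both directions against DMSO controls.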

Measured: AC50

Sequence of Apoptosis regulator Bcl-2 (Homo sapiens) (P10415 whole entry, looked up): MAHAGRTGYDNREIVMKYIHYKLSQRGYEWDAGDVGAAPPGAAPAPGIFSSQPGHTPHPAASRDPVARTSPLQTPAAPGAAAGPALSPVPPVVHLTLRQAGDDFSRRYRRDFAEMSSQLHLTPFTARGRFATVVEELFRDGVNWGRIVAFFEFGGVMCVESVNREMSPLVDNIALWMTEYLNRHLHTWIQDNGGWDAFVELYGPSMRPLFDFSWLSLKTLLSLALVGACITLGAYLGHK
Sequence of Cytochrome P450 3A4 (Homo sapiens) (P08684 whole entry, looked up): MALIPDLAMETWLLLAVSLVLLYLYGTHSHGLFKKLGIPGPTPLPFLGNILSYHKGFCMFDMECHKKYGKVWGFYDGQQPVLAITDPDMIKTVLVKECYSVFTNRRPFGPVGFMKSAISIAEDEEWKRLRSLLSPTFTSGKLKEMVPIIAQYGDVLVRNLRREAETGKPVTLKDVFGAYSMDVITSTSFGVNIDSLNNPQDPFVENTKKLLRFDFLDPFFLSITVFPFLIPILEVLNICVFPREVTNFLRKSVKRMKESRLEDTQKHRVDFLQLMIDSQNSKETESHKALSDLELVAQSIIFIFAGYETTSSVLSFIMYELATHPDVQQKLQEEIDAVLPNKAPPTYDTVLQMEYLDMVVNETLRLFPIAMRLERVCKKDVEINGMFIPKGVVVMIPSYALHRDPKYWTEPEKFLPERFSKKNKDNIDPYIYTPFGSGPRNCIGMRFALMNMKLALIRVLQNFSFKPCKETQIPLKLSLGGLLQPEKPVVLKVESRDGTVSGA
Sequence of Cytochrome P450 2C19 (Homo sapiens) (P33261 whole entry, looked up): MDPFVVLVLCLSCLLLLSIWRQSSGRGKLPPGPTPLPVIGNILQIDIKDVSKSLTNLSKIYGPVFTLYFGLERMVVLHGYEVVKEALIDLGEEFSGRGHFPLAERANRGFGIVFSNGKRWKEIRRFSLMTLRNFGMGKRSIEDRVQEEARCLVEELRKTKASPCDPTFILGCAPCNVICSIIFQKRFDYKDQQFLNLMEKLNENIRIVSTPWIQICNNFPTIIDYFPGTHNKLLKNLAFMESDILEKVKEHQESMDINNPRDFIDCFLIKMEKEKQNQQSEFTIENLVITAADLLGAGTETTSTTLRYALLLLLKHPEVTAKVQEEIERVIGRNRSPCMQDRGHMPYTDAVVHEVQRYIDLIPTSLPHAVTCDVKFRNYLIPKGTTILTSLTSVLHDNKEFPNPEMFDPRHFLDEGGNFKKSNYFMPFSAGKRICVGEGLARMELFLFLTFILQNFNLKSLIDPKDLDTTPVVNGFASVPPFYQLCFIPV
Sequence of Cytochrome P450 3A7 (Homo sapiens) (P24462 whole entry, looked up): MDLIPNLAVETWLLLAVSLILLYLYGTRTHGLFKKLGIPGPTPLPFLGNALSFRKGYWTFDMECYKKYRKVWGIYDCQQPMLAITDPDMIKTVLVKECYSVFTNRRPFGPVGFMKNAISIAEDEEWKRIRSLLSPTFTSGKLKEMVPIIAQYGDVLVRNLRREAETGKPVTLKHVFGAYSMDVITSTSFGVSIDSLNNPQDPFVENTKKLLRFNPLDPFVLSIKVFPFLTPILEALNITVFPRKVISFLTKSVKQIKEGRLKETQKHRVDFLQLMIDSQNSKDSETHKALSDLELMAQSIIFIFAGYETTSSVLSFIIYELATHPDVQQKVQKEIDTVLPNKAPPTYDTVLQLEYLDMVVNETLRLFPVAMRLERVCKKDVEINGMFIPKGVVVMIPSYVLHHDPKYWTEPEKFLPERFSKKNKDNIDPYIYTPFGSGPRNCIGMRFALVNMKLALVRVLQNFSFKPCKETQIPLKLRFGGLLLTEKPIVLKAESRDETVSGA

CCOP(=S)(OCC)Oc1ccc2c(C)c(Cl)c(=O)oc2c1
active: [5] 4.03 µM | [7] 2.49 µM | [8] 12.6 µM | CYP2E1 (gene 1571) 31.6 µM | CYP4A11 (gene 1579) 50 µM | [9] 80.3 µM
inactive: [1] | [2] | [3] | Caspase-3 (Homo sapiens) | [4] | [6] | CYP2C8 (gene 1558) | CYP2C9 (gene 1559) | [10] | [11] | [12] | CYP3A5 (gene 1577)

Cc1nn(-c2cc(NS(C)(=O)=O)c(Cl)cc2Cl)c(=O)n1C(F)F
active: [7] 11.8 µM | CYP2E1 (gene 1571) 12.8 µM | [13] 3.03 µM | [12] 7.34 µM
inactive: [1] | [2] | [3] | Caspase-3 (Homo sapiens) | [4] | [5] | [6] | CYP2C8 (gene 1558) | CYP2C9 (gene 1559) | CYP4A11 (gene 1579) | [9] | [10] | [14] | [11] | CYP3A5 (gene 1577)

Cc1cc(C2CC2)nc(Nc2ccccc2)n1
active: [5] 91.5 µM | [7] 18 µM
inactive: [1] | [2] | [3] | Caspase-3 (Homo sapiens) | [4] | [6] | [8] | CYP2C9 (gene 1559) | CYP2E1 (gene 1571) | CYP4A11 (gene 1579) | [13] | [9] | [10] | [11] | [12] | CYP3A5 (gene 1577)

Nc1nc(N)nc(NC2CC2)n1
inactive: [1] | [2] | [3] | Caspase-3 (Homo sapiens) | [4] | [5] | [6] | [7] | [8] | CYP2C9 (gene 1559) | CYP2E1 (gene 1571) | CYP4A11 (gene 1579) | [13] | [9] | [10] | [11] | [12] | CYP3A5 (gene 1577)

CCC(=O)Nc1ccc(Cl)c(Cl)c1
inactive: [1] | [2] | [3] | Caspase-3 (Homo sapiens) | [4] | [6] | CYP2C9 (gene 1559) | [13] | [9] | [10] | [11] | [12] | CYP3A5 (gene 1577)
active: [5] 33 µM | [7] 12.6 µM | [8] 32.7 µM | CYP2E1 (gene 1571) 50 µM | CYP4A11 (gene 1579) 50 µM

FC(F)C(F)(F)OCC(Cn1cncn1)c1ccc(Cl)cc1Cl (stereo not drawn)
inactive: [3] | [4] | [6] | [10]
active: [1] 35.6 µM | [2] 30.2 µM | Caspase-3 (Homo sapiens) 82 µM | [5] 28.6 µM | [7] 31.7 µM | [8] 34.8 µM | CYP2C9 (gene 1559) 38.1 µM | CYP2E1 (gene 1571) 16.1 µM | CYP4A11 (gene 1579) 28.8 µM | [13] 35.2 µM | [9] 28.7 µM | [12] 49.8 µM | CYP3A5 (gene 1577) 83 µM
